Compound activity: PubChem BioAssay, National Center for Advancing Translational Sciences (NCATS)
Rows were chosen to be rich in hits. Some 11% of all compounds tested hit in one or more screens of this group.
Pf growth 48h: Primary qHTS for delayed death inhibitors of the malarial parasite plastid, 48 hour incubation; P. falciparum luciferase growth in erythrocytes, 48 h; Potency, µM (series often up to 28.7 µM), usual class: inhibitors; 310,000 tested, 5.9% active
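Growth was read as firefly luciferase luminescence after a 48 h, 37 C, 5% CO2 exposure of compounds to reporter-bearing P. falciparum cultures (0.1% parasitemia, 2% hematocrit final) in Albumax-supplemented RPMI 1640.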
NS1 inh: qHTS Assay for Inhibitors of Influenza NS1 Protein Function; 270,000 tested, 0.4% active; Potency, µM (top dose mostly 46.1 µM); calls by dose curve; note: actives are rising curves; nearly all actives have a fitted effect of over 50% in size
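S. cerevisiae expressing influenza A NS1, grown in glucose, washed, then diluted 1:100 into pH 6.0 -URA galactose medium with 23 nl compound. Growth recovery read as OD600; NS1-free strain serves as control.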
AMA1 RON2 block: qHTS for Inhibitors of AMA1-RON; Towards Development of Antimalarial Drug Lead: Primary Screen; 360,000 tested, 0.2% active; Potency, µM (titrated, usually from 58.2 µM), actives largely listed as inhibitors; AlphaScreen AMA1-biotinylated RON2 peptide binding; note: nearly all actives have a fitted effect of over 45% in size
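AMA1 (3D7) with his tag at 25 nM final met compounds first, then biotinylated RON2 peptide at 25 nM; detection used donor plus acceptor beads, 10 µg/mL apiece, read by AlphaScreen after 30 min at room temperature.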
Pf growth 96h: Primary qHTS for delayed death inhibitors of the malarial parasite plastid, 96 hour incubation; AID 504834, 2011; P. falciparum luciferase reporter growth, 96 h; Potency, µM (series often up to 28.7 µM), actives largely listed as inhibitors; 320,000 tested, 6.9% active
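Compounds incubated with erythrocytes infected by luciferase-expressing P. falciparum (2% hematocrit, 0.05% parasitemia final) for 96 hours, 37 C in 5% CO2. Growth inhibition scored as decreased luciferase luminescence.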
Sm TGR block: qHTS Assay for the Inhibitors of Schistosoma Mansoni Peroxiredoxins; purified TGR, DTNB reduction, TNB absorbance 405 nm; AID 485364, 2010; 360,000 tested, 3% active; Schistosoma mansoni thioredoxin glutathione reductase (TGR), Q962Y6; Potency, µM (highest dose often 114 µM), hits mostly inhibitors; note: nearly all actives have a fitted effect of over 60% in size
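First, TGR (20 nM dispensed) and NADPH were mixed with compound. Second, a 15 min room-temperature incubation followed. Third, further NADPH and then DTNB were added to start the reaction. Finally, TNB absorbance was monitored kinetically.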
Hits are given with their value; 0 = inactive; ? = inconclusive; - = not tested or not shown; [ ] = dose if it differs, or a comment. Unless noted, calls come from the whole dose curve; as a rule, active = well fitted curve in the direction sought with a large enough effect; inconclusive = small, poorly fitted or top-dose-only effect, or another doubt; inactive = no such curve, though single readings can be large; an effect the other way counts as inactive or inconclusive.

SMILES | Pf growth 48h | NS1 inh | AMA1 RON2 block | Pf growth 96h | Sm TGR block
O=C(CSc1nnc(CN2CCCC2)n1-c1ccccc1)c1ccc2c(c1)OCO2 | - | - | 0 | - | -
O=C(CCCN1C(=O)c2cccc3cccc(c23)C1=O)N1CCN(c2ccccc2O)CC1 | ? | 0 | 0 | ? | 0
Clc1cccc(C(c2ccc3nc[nH]c3c2)n2ccnc2)c1 (centres undefined) | 13µM | - | - | 5.4µM | -
COc1cccc(CNC(=O)CNC(=S)N(Cc2ccccc2)Cc2ccccc2F)c1 | 12µM | - | 0 | 0 | 0
O=C1CCC[C@@H]2Cc3[nH]c4c(Cl)ccc(Cl)c4c3[C@@H]3CCN1[C@H]23 | ? | 0 | 0 | ? | 0
O=C(CCn1cccc1)NC1CCCc2ccccc21 (centres undefined) | 0 | ? | 0 | 6.57µM | ?
CN1[C@@H]2CC[C@H]1CC(OC(=O)C1C=Nc3ccccc31)C2 (some centres undefined) | ? | 0 | 0 | 13µM | 0
COc1cc(N=c2c([N+](=O)[O-])nn(-c3ccc4c(c3)OCCO4)n2O)cc(OC)c1 | 0 | 0 | 0 | ? | ?
O=C(Nc1ccncc1)Nc1ccc(F)c(Cl)c1 | 3.3µM | 0 | 0 | 0 | 0
c1ccc(-c2nc(N3CCN(c4ccccc4)CC3)nc(-n3ccnc3)n2)cc1 | 4.15µM | 0 | 0 | ? | 0
O=C(c1nc2ccc(Cl)cn2c1CNCC[C@@H]1C[C@@H]2C=C[C@H]1C2)N1CCCCCCC1 | ? | 0 | 0 | 0 | -
Cc1ccc(C(=O)Nc2cc(=O)n(C)c(=O)n2C)o1 | 0 | 0 | 0 | 0 | 0
Cc1nc(/N=C\c2ccc(N(C)C)cc2)sc1C | 0 | - | 0 | 0 | 0
COc1ccc(NC2c3ccccc3C(=O)N2c2ccccn2)cc1 (centres undefined) | ? | 0 | 0 | 12µM | 0
Nc1ncc([N+](=O)[O-])cc1Br | 0 | 0 | 0 | 0 | 0
CNC(=S)Nc1ccc(C(N)=O)cc1 | ? | 0 | 0 | ? | 40µM
CN(C)c1ccc(/C=C/c2nnnn2-c2ccccc2)cc1 | 0 | 0 | ? | 13µM | 0
CCOc1ccc(C(=O)N2CCN(Cc3cc(=O)n4nc(-c5cccc(OC)c5)sc4n3)CC2)cc1 | - | - | - | - | 0
O=C(C1=C(O)C(=O)N(CCc2ccccc2)C1c1cccnc1)c1ccco1 (centres undefined) | 6.57µM | 0 | 0 | 0 | 0
O=C(CN1CCCCC1)Nc1ccccc1Oc1ccccc1 | ? | 0 | 0 | ? | 0
O=C1Nc2ccccc2/C1=C\C(=O)c1ccccc1 | 0 | 0 | 0 | 0 | ?
O=C(C1COc2ccccc2O1)N(Cc1cccnc1)c1nc2ccc(Cl)cc2s1 (centres undefined) | - | - | - | - | 0
CCOC(=O)CCCCC(=O)c1[nH]c(=O)[nH]c1CSc1nc2ccccc2[nH]1 | ? | ? | 0 | 0 | 3.2µM
CC(NC(=O)c1ccc(-c2ccccc2)cc1)C(c1ccccc1)N1CCOCC1 (centres undefined) | 7.4µM | - | 0 | 10µM | 0
CC(=O)NC(CCCNC(=S)NC1CCCCC1)C(=O)O (centres undefined) | 0 | 0 | 0 | 0 | -
SMILES | Pf growth 48h | NS1 inh | AMA1 RON2 block | Pf growth 96h | Sm TGR block
Cc1ccc(C2(c3noc(CN4CCC(C(=O)N5CCOCC5)CC4)n3)CCCC2)cc1 | ? | 0 | 0 | 0 | 0
Nc1nc(COC(=O)C2CCN(C(=O)c3ccc(Cl)cc3)CC2)nc(Nc2ccccc2)n1 | ? | - | 0 | ? | 0
Cc1ccc(C)c(Cc2c(C)nc3c(C(=O)NCc4ccc5c(c4)OCO5)cnn3c2C)c1 | - | 0 | - | 10.4µM | 0
Cc1cc(C)nc(NS(=O)(=O)c2ccc(NC(=O)c3ccccc3O)cc2)n1 | - | - | - | - | 0
COc1ccccc1CNC(=O)C(=O)NCC1CCCO1 (centres undefined) | 0 | 0 | 0 | 5.9µM | 0
COc1ccc(/[N+]([O-])=C/c2ccco2)cc1 | 0 | - | 0 | 0 | 0
C=CCNC(=S)Nc1ccc(C(N)=O)cc1 | 0 | 0 | 0 | 0 | ?
COc1ccc(C(=O)N(CN2CCCC2=O)c2ccccc2OC)cc1OC | 0 | 0 | 0 | 0.0041µM | 0
COc1ccccc1CNS(=O)(=O)c1c(C(=O)N2CCC(C)CC2)c(C)n(C)c1C | - | - | - | - | 0
CC(C)(C)NC(=O)c1ccc(C(=O)NC(C)(C)C)cc1 | 0 | 0 | 0 | 0 | 0
CCC(=O)c1ccc(OCC(=O)NCC2(N3CCCCC3)CCCCC2)cc1 | 0 | - | 0 | 4.7µM | 0
CCOc1ccccc1N1CCN(C(=O)NC2CCCCC2)CC1 | 0 | 0 | 0 | 1.7µM | 0
Cc1ccccc1Nc1nc(N)nc(COC(=O)c2ccc(O)cc2)n1 | ? | 0 | 0 | 2.62µM | 0
Cc1ccc(NCCC(=O)c2cccs2)cc1C | 0 | 0 | ? | 0 | 0
O=[N+]([O-])c1nn(-c2ccc3c(c2)OCCO3)n(O)c1=NCCC1=CCCCC1 | 0 | 0 | ? | ? | 25µM
Cc1cc(C)cc(-c2nc(-c3ccncc3)no2)c1 | - | 0 | 0 | ? | 0
Cn1c(=O)c(NCCc2ccccc2)c2c3c(cccc31)C(=O)c1ccccc1-2 | - | 0 | 0 | 9.3µM | 0
Cc1c(NC(=O)Nc2cccc(C#N)c2)c(=O)n(-c2ccccc2)n1C | 0 | 0 | 0 | 3.7µM | 0
CCOC(=O)c1ccc(NC2c3ccccc3C(=O)N2c2ccccn2)cc1 (centres undefined) | - | 0 | 0 | 10µM | 0
CSc1nc(-c2ccco2)nn1C(=O)c1ccc(C)cc1 | 0 | 0 | 0 | 0 | ?
CCC(=O)N1CCc2cc(S(=O)(=O)NCCC(=O)Nc3ccc(N(CC)CC)cc3C)ccc21 | - | - | - | - | 0
CCn1c(CSc2n[nH]c(N)n2)nc2cc(C(=O)O)ccc21 | 0 | - | 0 | 0 | 0
Cc1ccc2ccc(S(=O)(=O)NCc3ccco3)cc2c1 | 0 | 0 | 0 | 0 | 13µM
COCCn1c(=NC(=O)CCS(=O)(=O)c2ccccc2)sc2cc(C)ccc21 | 0 | 0 | 0 | ? | 35µM
CCOC(=O)C1CCN(c2cc(=O)n(-c3ccccc3Cl)c(=O)[nH]2)CC1 | 1.9µM | 0 | 0 | 0 | 0
SMILES | Pf growth 48h | NS1 inh | AMA1 RON2 block | Pf growth 96h | Sm TGR block
Cc1ccc(S(=O)(=O)CCC(=O)OCC(=O)N2c3ccccc3NC(=O)C2(C)C)cc1 | 0 | - | 0 | 0 | 0
CCOC(=O)c1ccc(NC(=S)N(CCCN2CCN(C)CC2)Cc2cccs2)cc1 | ? | 0 | 0 | 0 | 0
CC[N+](CC)(CC)CCCOC(=O)C(O)(c1ccccc1)C1CCCCC1 (centres undefined) | 2.9µM | 0 | 0 | - | 0
CCOC(=O)c1c(C)oc2nc(C)nc(NCC3CCN(Cc4ccc(C)cc4)CC3)c12 | - | - | - | - | 0
COc1ccc(-c2nc(Cn3c(SCc4cccc(F)c4)nc4ccncc43)c(C)o2)cc1OC | 12µM | 0 | ? | 0 | ?
COc1ccc(CN(C(=O)COc2ccccc2OC)C2CCS(=O)(=O)C2)cc1 (centres undefined) | - | - | - | - | 0
